The campaign covered roughly 200,000 compounds. About 5,100 (2.5%) were called active. The sample as a whole holds a higher share of actives than the screen did. Values without a mark were called inactive.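 Rule for the calls: active = activation above the screen-wide mean activation plus 3 SD (cut at about 130% in these data); inactive = the rest.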

This test can be described thus: potentiators of IFN-gamma driven STAT1 reporter – cell-based, HTS, luciferase reporter, primary screen (AID 932).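 Note: raw ratio to IFN-gamma control signal so 100% means no change and 0% no light.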 The conditions noted are these: NIH 3T3 STAT1-luciferase reporter, luminescence, at 5.5 µM, hits give high values, 100% = IFN-gamma alone, no compound. A general note: Reporter assays use an easily measured gene product as a stand-in for the process of interest.
With `O=C(Nc1ccc2c(c1)C(=O)OC2)Nc1cccc2ccccc12`, the activation (% of control) is 93.7%.
Consider `COc1ccc(/C=N/Nc2nc3ccccc3o2)cc1OC`, for which the activation (% of control) is 153% (active).
To `Cc1ccc(S(=O)(=O)NCCN2CCOCC2)cc1C` belongs 96.1%; to `C/C(=N\NC(=S)NC(C)C)c1ccc(C(C)(C)C)cc1`, 94.3%; to `Cc1ccc(OCC(=O)Nn2cnc3ccccc32)cc1`, 104%.
Take `O=C(CC1C(=O)NCCN1Cc1ccc(-c2ccccc2)cc1)NCC1CCOCC1` (configuration not stated): the activation (% of control) was 102%.
With `COc1ccc2c(c1)CCc1c(C(=O)N3CCCC3)noc1-2`, the activation (% of control) is 131% (active).
Take `O=C(Nc1ccccc1)c1ccccc1NC(=O)C(F)(F)F`: the activation (% of control) was 93.5%.
As for `CCN(CC)S(=O)(=O)c1ccc(NC(=O)c2cccnc2Cl)c(NC(=O)c2cccnc2Cl)c1`, the activation (% of control) is 88.7%.
Regarding `CC(=O)c1sc(N/N=C\c2ccc(C)cc2)nc1C`, the activation (% of control) is 166% (active).
To `O=C(Nc1ccn(Cc2ccc(F)cc2)n1)c1ccncc1` belongs 94.9%; to `Cc1ccc(S(=O)(=O)N2CCOCC2)cc1C(=O)OC1CCCCC1=O` (configuration not stated), 97%; to `COCCCNC(=S)N(Cc1ccccc1)Cc1ccc(F)cc1`, 90%.
To `O=c1c2c(ncn1Cc1ccccc1)nc1n2CCC1` belongs 96.7%.
As to `CCCCN(CC)C(=S)Nc1ccc2nc3n(c(=O)c2c1)CCCCC3`, the activation (% of control) is 91%.
For the compound `CN1CCN(c2ccc(NC(=O)c3ccc4c(c3)[nH]c(=O)n4Cc3ccc(F)cc3)cc2)CC1`, the activation (% of control) is 98.7%.
`Cc1ccc2nc3n(c(=O)c2c1)CCC3`: the activation (% of control) is 106%.
The same measure for `CCOc1ccc(C(=O)NC2CCN(CC(=O)NCc3cccs3)CC2)cc1`: 105%.
As for `c1ccc(CN=C2Nc3ccccc3CS2)nc1`, the activation (% of control) is 135% (active).
In the case of `COc1ccc(NC(=S)N2N=CCC2c2ccccc2)cc1` (configuration not stated), the activation (% of control) was 135% (active).
To `COc1ccc(C2CC(c3cccs3)=NN2c2ccccc2)cc1` (configuration not stated) belongs 93.2%; to `Brc1cccc(-c2nnc3n2CCC3)c1`, 101%; to `CCc1ccccc1NC(=O)CSc1nnc(-c2ccncc2)o1`, 99.3%.
Consider `COc1ccc(CCNC(=O)c2ccco2)cc1`, for which the activation (% of control) was 109%.
Take `Clc1ccc(Nc2nc(-c3cccs3)cs2)nc1`: the activation (% of control) was 196% (active).
On to `COc1ccc(CCNC(=O)C(=O)NCc2ccccc2C)cc1OC`, for which the activation (% of control) was 96.8%.
For `O=C1Nc2cc(Cl)c(Cl)cc2N(O)N1c1ccccc1Cl`, the activation (% of control) was 82.7%.
For `Cc1ccc2nc(-c3ccc(NC(=O)CN(C)S(=O)(=O)c4ccccc4)cc3)sc2c1`, the activation (% of control) is 102%.
Regarding `C=CCN1C(=O)C(O)(CC(=O)c2ccccn2)c2ccccc21` (configuration not stated), the activation (% of control) is 104%.
As for `CCOc1ccc2c(c1)C(c1ccc(C)cc1)=NNC(c1ccc(C)cc1)=N2`, the activation (% of control) was 131% (active).
`Cc1ccc(-c2cn3cc(C)ccc3n2)cc1`: the activation (% of control) was 12.9%.
To `Cc1ccc(C(=O)COC(=O)c2cccc(N3C(=O)c4c(C)nc5ccccc5c4C3=O)c2)cc1C` belongs 149% (active); to `CC1=C(C(=O)N(C)C)C(c2ccccc2OC(F)F)NC(=O)N1` (configuration not stated), 104%; to `CC(=O)c1cccc(NC(=O)[C@@H](NC(N)=O)C(C)C)c1`, 98.5%.
On to `COc1ccc(-c2noc(CSc3ccc(C)cc3)n2)cc1`, for which the activation (% of control) is 102%.
As to `Cc1cc(C)nc(N/N=C/c2c(C)oc3ccccc23)n1`, the activation (% of control) is 98.5%.
As for `Cc1ccc(C)c(NC(=S)NNC(=O)c2csc(C)c2)c1`, the activation (% of control) was 97.8%.
In the case of `O=C(Nc1ccc(Cl)cn1)c1cnn2cccnc12`, the activation (% of control) is 153% (active).
The same measure for `CCCC(=O)N=c1sc2cccc(F)c2n1C`: 114%.
For the compound `CCSC1=NCCN1C(=O)c1ccc(S(=O)(=O)N(CC)CC)cc1`, the activation (% of control) is 95.6%.
Turning to `CCC(=O)NC(=S)Nc1ccc(NC(=O)c2ccco2)c(Cl)c1`, the activation (% of control) is 109%.
With `Cc1ccc(-n2cc3ccc([N+](=O)[O-])cc3n2)cc1`, the activation (% of control) is 123%.
To `N#CC(=C1CCCC1)c1nc(-c2ccc(Cl)cc2)cs1` belongs 110%; to `Cc1ccn(-c2cccc(-n3ccc(C)n3)n2)n1`, 135% (active); to `O=C(Nc1ccn(Cc2ccccc2F)n1)c1ccc(COc2ccc(Cl)cc2Cl)o1`, 105%.
With `Cc1ccc(-c2csc(NC(=O)c3cnccn3)n2)cc1C`, the activation (% of control) is 105%.
With `Clc1ccc(-c2cc(C3CCNCC3)[nH]n2)c(Cl)c1`, the activation (% of control) is 135% (active).
With `COc1cccc(-n2c(=O)c3c(C)c(C(=O)N(C)C)sc3n(CC(=O)NCCc3ccc(OC)c(OC)c3)c2=O)c1`, the activation (% of control) was 97.9%.
Take `Cc1ccc(C(=O)CNc2ccc(F)cc2)cc1`: the activation (% of control) was 111%.
Turning to `Cc1nnc(SCC(=O)N2CCc3ccccc32)n1-c1ccccc1`, the activation (% of control) was 100%.
For `Cc1cc(C)n(-c2nnc(N3CCN(c4ccccc4)CC3)nn2)n1`, the activation (% of control) is 104%.
`CCC(=O)Nc1ccc(C(=O)N2CCN(C(=O)c3ccco3)CC2)cc1`: the activation (% of control) is 99.8%.
For `CCOC(=O)NC(=O)C(=CNc1cccc(OC)c1)C(=O)NC(=O)OCC`, the activation (% of control) was 93.9%.
The same measure for `Cc1[nH]n(-c2ccccc2)c(=O)c1/C=N/NC(=O)c1ccoc1C`: 155% (active); for `CCOC(=O)/C(C#N)=C/c1ccc(N2CCN(Cc3ccccc3)CC2)cc1`: 107%; for `Cc1nc2ccccc2nc(C)c1=NOCc1ccc(Cl)cc1Cl`: 111%.
To `NS(=O)(=O)c1ccc(Nc2nc(-c3ccccc3)cs2)cc1` belongs 131% (active); to `Cc1ccc(C)n1NC(=O)c1ccc([N+](=O)[O-])cc1`, 97.7%.
With `N#C/C(=C1\CCCN1)c1nc(-c2ccccc2)cs1`, the activation (% of control) was 105%.
`O=c1oc2ccccc2cc1-c1cn(-c2ccccc2)c(=S)[nH]1`: the activation (% of control) is 28.6%.
Consider `CCc1ccc2c(c1)C(c1ccc([N+](=O)[O-])cc1)=NNC(c1ccccc1)=N2`, for which the activation (% of control) was 95.2%.
Regarding `O=C(Cc1cccc2ccccc12)NCCC1=CCCCC1`, the activation (% of control) was 101%.

The values above are taken from PubChem BioAssay AID932 (The Scripps Research Institute Molecular Screening Center, 2007).
